HT1080 IDH1KD tx: HT-1080 IDH1 knockdown cell toxicity (counter line) | Potency, µM (highest dose often 46.1 µM), inactives show at the highest dose activity, negative = toxicity, most hits filed as cytotoxic | AID 686971 | HT-1080 IDH1 knockdown viability, ATP luminescence, 48 h | 2% of 360,000 active;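 also: potency is read from the fitted curve at half-maximal effect; 0% = DMSO wells and -100% = cell-free medium wells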
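CellTiter-Glo luminescence after 48 h compound exposure at 37 degrees C of IDH1-knockdown HT-1080 cells in 5% FBS RPMI. %Activity scaled between DMSO wells and cell-free media wells, with curves fitted and assigned curve classes.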
HT1080-NT tox: kills 2HG-producing HT-1080-NT fibrosarcoma cells; 1.6% of 360,000 active; AID 686970; HT-1080-NT fibrosarcoma viability, CellTiter-Glo ATP luminescence, 48 h; Potency, µM (highest dose often 46.1 µM), for inactives: top-dose activity, negative = less viability, actives largely listed as cytotoxic;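 also: NT is the 2HG producing partner of a matched IDH1 knockdown line; potency is read from the fitted curve at half-maximal effect; 0% = DMSO-treated cells and -100% = media-only wells without cells; nearly all actives have a fitted effect of over 55% in size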
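Viability of the 2HG-overproducing fibrosarcoma line after 48 hours of compound exposure at 37 degrees C was determined by luminescence with CellTiter-Glo, and concentration-effect curves were then fitted and categorized.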
IL-1B inflam inh: blocks inflammasome-driven IL-1 beta release; THP-1 LPS/ATP IL-1B secretion, AlphaLISA, 16 h; hits give low values; activity change, % at 57.5 µM; 4.7% of 360,000 active; in the data active = activity change below about -50%; inconclusive = mostly about -30% to -49%
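Secreted IL-1B measured by AlphaLISA bead assay after 16 h compound exposure of THP-1 cells; compounds (final up to 57.5 uM) added 1 h before LPS (250 ng/mL) and ATP (1.25 mM) stimulation; lower signal means less secretion.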
DT40 TDP1 CPT: growth inhibition of DT40 Tdp1-/-;hTDP1 cells with camptothecin (screen for TDP1 inhibitors). chicken DT40 Tdp1-/-;hTDP1 cells + 20 nM CPT, ATP luminescence, 48 h. Potency, µM (series often up to 46.2 µM), for inactives: at the top dose activity change, negative = growth inhibition, actives largely listed as inhibitors. 12% of 420,000 active. AID 686979; also: potency is read from the fitted curve at half-maximal effect; nearly all actives have a fitted effect of over 55% in size
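Chicken DT40 Tdp1-/- cells stably complemented with human TDP1 were seeded at 400 cells/well in medium containing 20 nM camptothecin, exposed to pin-transferred compounds, and grown at 37 °C for at least 48 hr. Viability was read as ATP luminescence.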
DT40 TDP1 no CPT: qHTS for Inhibitors of human tyrosyl-DNA phosphodiesterase 1 (TDP1): qHTS in cells in absence of CPT; Potency, µM (highest dose often 46.2 µM), for inactives: top-dose activity change, negative = growth inhibition, hits mostly inhibitors; 15% of 420,000 active; DT40 Tdp1-/- hTDP1 cells, no CPT, ATP luminescence, 48 h; also: potency is read from the fitted curve at half-maximal effect; nearly all actives have a fitted effect of over 55% in size
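Growth of hTDP1-complemented DT40 Tdp1-knockout cells is measured by ATP luminescence after at least 48 hr compound exposure at 37 °C, with DMSO substituting for the 20 nM CPT used in the parallel screen.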
* hit, by the source's call; ? = inconclusive; · = not tested or not shown; ! = not active in a repeat; [ ] = remark or other dose. Sampled rows, rich in hits. Any-hit rate of the full collection: about 19%. Unless noted, calls follow the shape of the dose curve; as a rule, active = well fitted curve in the direction sought with a large enough effect; inconclusive = small, poorly fitted or top-dose-only effect, or another doubt; inactive = no such curve, though single readings can be large; an effect the other way counts as inactive or inconclusive. Unless noted, % is scaled to controls: 0 for no effect and ±100 for the full control effect.

SMILES | HT1080 IDH1KD tx | HT1080-NT tox | IL-1B inflam inh | DT40 TDP1 CPT | DT40 TDP1 no CPT
CN(C(=O)C(C)(C)C)c1ccc(OCC(=O)N2CCc3ccccc3C2)cc1 | -29% | ? | -16 | ? | 16µM*
O=C(c1ccco1)N1N=C(c2ccc(Cl)cc2)CC1c1ccco1 (centres undefined) | -3% | ? | ? | 18µM* | 9.2µM*
CCC[C@@H](CN1CCC[C@H]1CN1C(N)=NC[C@H]1C(C)C)N1C[C@@H](Cc2ccccc2)N(CCCC2CCCC2)C1=N | 1% | 1% | -63* | ? | 16µM*
Cc1ccc(S(=O)(=O)N(CC(=O)N=Nc2c(O)[nH]c3ccccc23)c2ccc(C)c(C)c2)cc1 | ? | ? | ? | 18µM* | 21µM*
CCCOP(=O)(OCCC)c1c([N+](=O)[O-])cc(C(F)(F)F)cc1[N+](=O)[O-] | ? | ? | -73* | ? | 18µM*
N#Cc1ccc(CN2CCCC3(CCN(C(=O)c4cnccn4)CC3)C2)cc1 | · | · | · | -9% | 5%
O=C1C(Sc2ccccc2)=C[C@@]2(O)CC[C@@H](O)[C@]1(Sc1ccccc1)[C@H]2O | ? | ? | -80* | 5.2µM* | 5.8µM*
CN=C1S/C(=C\c2ccc(N3CCOCC3)c(F)c2)C(=O)N1C | 1% | 1% | 13 | ? | 15µM*
COC(=O)[C@@H]1Cc2c([nH]c3ccccc23)C(C)(C)N1C(=O)CCl | 18µM* | ? | -98* | 18µM* | 23µM*
COc1ccc(NC(=O)CN(C)CC(=O)NC(=O)NC2CCCCC2)cc1 | -5% | 3% | 5 | -28% | ?
CC(=O)Nc1ccc(NC(=O)c2ccccc2C)cc1 | 11% | 2% | 0 | -2% | 6%
Cc1cc(C(=O)CSc2nc(N)cc(=O)[nH]2)c(C)n1CCc1ccc(F)cc1 | 26µM* | 0% | -9 | 18µM* | 12µM*
COc1ccc(Nc2nc(N)c3ccccc3n2)c(OC)c1 | ? | -22% | · | 12% | -34%
Cc1cccc(C(=O)OCC(=O)NC(=O)Cc2ccccc2)c1O | 3% | 16% | -10 | -24% | 3%
COc1ccccc1C(=O)NC(=O)COC(=O)Cn1cnc2c1c(=O)n(C)c(=O)n2C | 13% | 18% | 33 | 2% | -16%
COc1ccc(S(=O)(=O)n2c(CCN3CCOCC3)nc3ccccc32)cc1 | -18% | -9% | -20 | -28% | 21µM*
COc1ccccc1OC(C)C(=O)Nc1ccc(-c2nc3ccccc3s2)cc1 (centres undefined) | · | · | · | -26% | ?
CCCCn1c(=O)[nH]c(=O)c2c1nc(-c1ccccc1F)n2Cc1ccccc1OC | -7% | -4% | 8 | 23µM* | ?
CC1CCCN(C(=O)c2ccc(-c3ccccc3Cl)o2)C1 (centres undefined) | -8% | -13% | -17 | 12µM* | ?
Cc1ccc(C)c(S(=O)(=O)NCC(c2ccco2)S(=O)(=O)c2ccc(F)cc2)c1 (centres undefined) | · | · | · | 1.3µM* | 1.2µM*
C[C@@H](C(=O)NCC1CC1)[C@H]1C[C@]1(C)[C@H](NC(=O)OCc1ccccc1)c1ccccc1 | 2% | 0% | -5 | 26µM* | ?
C/C(CC(=O)Nc1cccc(Br)c1)=N\NC(=O)c1ccc(O)cc1O | 3% | -3% | -3 | 16% | 4%
CN(Cc1ccccc1)C(=O)CN1CCN(S(=O)(=O)c2ccc(Cl)c(Cl)c2)CC1 | -2% | 4%[9.24 µM] | -54* | ? | 18µM*
Cc1ccc2c(c1)c1c(c(=O)n(-c3ccccc3C)c(=O)n1Cc1cccc(F)c1)n2C | · | · | · | 13µM* | 9.2µM*
COc1ccc(-n2cnc3c(sc4nc(N5CCOCC5)c5c(c43)CCCC5)c2=O)cc1 | 2% | 24% | -13 | 18µM* | 23µM*
SMILES | HT1080 IDH1KD tx | HT1080-NT tox | IL-1B inflam inh | DT40 TDP1 CPT | DT40 TDP1 no CPT
CC(=O)Nc1ccc(NS(=O)(=O)c2ccc3c(c2)n(C)c(=O)n3C)cc1 | -3% | -16% | -4 | -1% | -2%
Cc1ccccc1Nc1sc(C(=O)Nc2cccc(Cl)c2)c(N)c1C(N)=O | -1% | -7% | ? | 19% | 4%
COC(=O)c1ccc2nc(-c3ccccc3)c(Cc3ccc(C)cc3)n2c1 | 1% | 2% | 23 | ? | ?
CCN(CC)S(=O)(=O)c1ccc(N2CCN(S(=O)(=O)c3ccccc3)CC2)nc1 | ? | -24% | 0 | -14% | ?
CN(CC(=O)Nc1cc(Cl)ccc1-n1cncn1)Cc1ccccc1N1CCOCC1 | -2% | -15% | 3 | 23µM* | ?
Cc1cc(OCC(O)CNC(C)c2ccccc2)ccc1C(C)C (centres undefined) | 18µM* | 23µM* | -91* | 23µM* | 23µM*
CCN(CC1CCCN(CCc2cccc(OC)c2)C1)C(=O)C=C(C)C (centres undefined) | -1% | 7% | 14 | -9% | 0%
Cc1ccc(NC(=O)N2CCCCCC2)cc1C | 18% | 24% | -1 | -2% | 24%
CCOC(=O)c1c(C)oc(=O)c(CC)c1O | 1% | 0% | -5 | 1% | 9%
Cc1nc(NC(C)C)c2cnn(CCc3ccccc3)c2n1 | 8% | 27% | -18 | -21% | ?
O=C1C(=Cc2ccccc2O)SC(=S)N1CCCN1CCOCC1 | 3% | 2% | 17 | ? | 9.2µM*
COc1cc(C(=O)Oc2c(Sc3ccc(C)cc3)c(C)nn2-c2ccccc2)cc(OC)c1OC | · | · | · | -16% | -20%
CCCn1c(=O)c(C#N)cn(C2CC2)c1=O | -1% | 0% | -25 | -2% | 5%
COc1cccc(CNC(=O)C2CCCN(S(=O)(=O)N(C)c3ccc(F)cc3)C2)c1OC (centres undefined) | · | · | · | 3.3µM* | 3.7µM*
O=C(CSc1nccn1-c1ccccc1)N1CCc2ccccc21 | 7% | 8% | 6 | -22% | -21%
COc1cc(/C=C/C(=O)Nc2cccc(S(=O)(=O)N3CCOCC3)c2)ccc1OCC#N | ? | -3% | -54* | ? | ?
CCN(CC)CCN(C(=O)c1ccc2c(c1)CCCC2)c1nc2ccc(F)cc2s1 | -21% | -22% | ? | ? | ?
Cc1ccc(Nc2nc(-c3cccnc3)cs2)cc1Cl | -17% | -20% | -12 | ? | ?
COc1ccc(CNC(=O)N2CCN(c3ccc(F)cc3)CC2)cc1Cl | -2% | 6% | -26 | ? | 9.2µM*
Cc1nc(NCc2cccnc2)c2c3c(sc2n1)CCCC3 | -13% | -14% | -20 | ? | ?
